AHR act – AHR activators, primary screen, cell-based, luminescence, luciferase reporter, human. 320,000 compounds, 2.5% hits. AHR-responsive luciferase reporter cells. Aryl hydrocarbon receptor (Homo sapiens), P35869. activation, % at 5 µM; in the data active = activation above about 47%
HSF1 activator – HSF-1 activators, primary screen, NIH3T3-HGL cells, MG132 stress, luminescence, single point. 300,000 compounds, 1.7% hits. AID 504408, 2011. NIH3T3-HGL HSF-1 luciferase reporter, 8 h; 100% = twice DMSO control signal. activation, % at 9 µM;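 active = mean replicate activation of at least 50% with a set share of replicates each reaching 50%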
NR0B1 inh – DAX1 (NR0B1) inhibitors, primary screen, cell-based, HEK293, Gal4-DAX1, luciferase luminescence. 340,000 compounds, 0.99% hits. inhibition, % at 6.75 µM. Nuclear receptor subfamily 0 group B member 1 (Homo sapiens), P51843. HEK293 Gal4-DAX1 luciferase reporter;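 active = inhibition above the mean over all tested compounds plus 3 SD, cut at about 4.2% in these data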;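 note: inhibition shows as a rise in luminescence from relieved DAX1 repression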
Target sequence (P51843 207-470 limits assumed): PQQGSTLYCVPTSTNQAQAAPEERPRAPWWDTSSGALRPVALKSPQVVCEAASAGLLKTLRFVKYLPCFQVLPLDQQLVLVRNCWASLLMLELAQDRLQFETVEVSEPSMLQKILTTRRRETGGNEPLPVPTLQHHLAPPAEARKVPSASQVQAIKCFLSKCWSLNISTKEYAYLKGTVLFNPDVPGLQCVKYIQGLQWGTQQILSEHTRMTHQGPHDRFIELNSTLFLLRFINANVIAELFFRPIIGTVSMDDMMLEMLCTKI
FXN GAA850 act – FXN promoter activators, primary screen, cell-based, luciferase luminescence, HEK293 lucGAA850 | AID 540364, 2011 | activation, % at 6 µM | 360,000 compounds, 0.56% hits | HEK293 lucGAA850 FXN promoter luciferase reporter, 24 h; percent of 10 µM SAHA response;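 active = activation above the average of all compounds screened plus 3 SD, cutoff fixed separately per campaign, cut at about 7.5% in these data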
HSF1 inhib – HSF1 inhibitors in luciferase reporter cells, primary screen, cell-based, NIH3T3, luminescence | NIH3T3-HGL HSE-luciferase, MG132-induced, luminescence 8 h; stronger effect = lower value | activity change, negative = inhibition, % at 7.5 µM (by protocol) | 300,000 compounds, 0.77% hits | AID 2098, 2009;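 active = more than half of replicate wells show activity change below -50%, luminescence cut by over half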;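 note: luciferase reports HSF-1 transcriptional activity via heat shock element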
AHR act cf – AHR activators, confirmation, cell-based, luminescence, luciferase reporter, human; shares compounds with AHR act; human cells, AHR-responsive luciferase reporter; activation, % at 9 µM; 2,300 compounds, 87% hits; in the data active = activation above about 49%;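 note: HepG2 hepatoma cells carrying a DRE-driven firefly luciferase reporter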
PXR act counter – human PXR activators, counter-screen for AHR activator project, cell-based, luciferase luminescence; shares compounds with AHR act; cell-based PXR reporter; activation, % at 11.6 µM; 2,300 compounds, 88% hits; AID 434939, 2010; in the data active = activation above about 11%;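 note: human hepatoma DPX-2 cells expressing full-length human PXR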
Of the large screens only hits and unclear results are named; the others gave an inactive call (follow-up assays come after a bar, where shown). Rows were chosen to be rich in hits. Some 5.4% of all compounds tested hit in one or more screens of this group.

COc1cc(OC)cc(-c2nc3ccccc3s2)c1	AHR act 90, HSF1 activator inconclusive | AHR act cf 107 | PXR act counter 11
N#CN=CN1CC=C(c2ccc(Cl)cc2)CC1	none (no result: AHR act, HSF1 activator, HSF1 inhib)
CCCn1c(=N)n(CC(=O)c2ccc(Cl)cc2)c2ccccc21	AHR act 86 | AHR act cf 80 | PXR act counter 31
NNC(=O)c1[nH]c2ccccc2c1-c1ccccc1	AHR act 94 | AHR act cf inactive | PXR act counter inactive
C=CCn1cc(/C=N/NC(=O)COc2cccc3cccnc23)c2ccccc21	AHR act 82 | AHR act cf inactive | PXR act counter 38
CCN(c1ccccc1)S(=O)(=O)c1ccc(Oc2ccccc2C(C)=O)nc1	none (no result: HSF1 activator, HSF1 inhib)
Cc1nc(N)nc(Nc2ccc(Cl)cc2)c1Br	AHR act 92 | AHR act cf 99
COc1ccc2oc(=Nc3ccc(C(=O)O)cc3)c(C(=O)NCc3ccco3)cc2c1	none
CCc1ccccc1S(=O)(=O)Cc1ccc(C(=O)N2CCN(c3ccccn3)CC2)o1	AHR act 84 | AHR act cf 65 | PXR act counter 107
CC(=O)Nc1ccc2cc3ccc(NC(C)=O)cc3nc2c1	AHR act 107 | AHR act cf 81
CCN1CCN(c2ncnc3sc(C(=O)Nc4ccccc4F)c(C)c23)CC1	AHR act 128 | AHR act cf 75 | PXR act counter 23
CCOc1ccccc1NC(=S)Nc1ncccc1C	AHR act 122 | AHR act cf 81 | PXR act counter 52
CCOC(=O)C1=C(C)N(CCCC(=O)O)C(=O)NC1c1ccc(C(F)(F)F)cc1 (stereo unspecified)	none (no result: AHR act, NR0B1 inh, FXN GAA850 act)
CCOC(=O)c1c(C)[nH]c(C(=O)N/N=C\c2ccccc2Cl)c1C	AHR act 81 | AHR act cf 73 | PXR act counter 15
Cc1cnccc1CN(C)Cc1cn(C)nc1-c1ccc(Oc2ccccc2)cc1	none
CCN(CC)C(=O)c1cccc(-c2csc(C(O)(c3ccccc3)C(F)(F)F)n2)c1 (stereo unspecified)	none (no result: AHR act, HSF1 activator, NR0B1 inh, HSF1 inhib)
COc1ccc(N2CCN(C(=O)c3ccc(-c4ccccc4)cc3)CC2)cc1	none
N/C(=N\c1nc2ccccc2o1)NC(=O)c1ccccc1	AHR act 184 | AHR act cf 180 | PXR act counter 94
Cn1ncc2c(Nc3ccc(Cl)c(Cl)c3)ncnc21	none
COc1ccc(-c2nc(C)c(C(C)=O)n2O)cc1	none
CCOc1ccc(N(CC(=O)Nc2ccc(C)cc2)S(=O)(=O)c2c(C)noc2C)cc1	none
Cc1nc2c(OCc3ccc(C#N)cc3)cccn2c1N(C)Cc1cccs1	none (no result: AHR act, HSF1 activator, NR0B1 inh, HSF1 inhib)
COc1ccc(NC(=O)c2nc[nH]c2C(=O)NCCCCCNC(=O)OC(C)(C)C)cc1	AHR act 133 (no result: HSF1 activator, NR0B1 inh, FXN GAA850 act, HSF1 inhib) | AHR act cf 141 | PXR act counter 30
C=CCSc1nnc2nc3[nH]c4c(C)cccc4c3nn12	AHR act 105 | AHR act cf 143 | PXR act counter 38
Cc1c(NC(=O)c2ccco2)cccc1-c1nc2cccnc2s1	AHR act 109 | AHR act cf 90 | PXR act counter 14
Cc1ccc(-c2nc(N3CCN(C)CC3)c3ccccc3n2)cc1	none
O=C(Cc1nc2ccccc2[nH]1)c1ccc(Cl)cc1	none
COc1ccc(NC(=O)COC(=O)COc2cccc(Br)c2)cc1OC	none
Cn1c(N=Nc2ccccc2)nc2ccccc21	AHR act 138 | AHR act cf 98 | PXR act counter inactive
O=C(N/N=C\c1ccccc1)c1sccc1-n1cccc1	AHR act 82 | AHR act cf 127 | PXR act counter 25
O=c1oc2ccccc2n1CCc1ccccc1	AHR act 94 | AHR act cf 100 | PXR act counter 34
Cc1cc(NC(=O)CCS(=O)(=O)c2nc(-c3ccccc3)cc(C(F)(F)F)n2)no1	none (no result: HSF1 activator, HSF1 inhib)
C(=N\Nc1nc2ccccc2[nH]1)/c1cccc2cccnc12	none
COc1ccccc1C(=O)Nc1ccc2c3c(cccc13)CC2	AHR act 83 | AHR act cf inactive | PXR act counter 85
Cc1[nH]c2ccccc2c1N=Nc1c(C)n(C)n(-c2ccccc2)c1=O	none
CC(=O)Nc1ccc(NC(=O)C2CC(=O)N(C(C)C)C2)cc1 (stereo unspecified)	none
CCC1=NN(C(=O)c2ccc(Cl)cc2)C(O)(c2ccccc2)C1 (stereo unspecified)	none
O=C(CCn1cccn1)Nc1ccc(-c2ccno2)cc1	none
CC(C)c1ccc2nc(NC(=O)C3CC3)sc2c1	AHR act 89 | AHR act cf 79 | PXR act counter 39
O=C1COCC(=O)N1CCc1c[nH]c2ccccc12	AHR act 83 | AHR act cf 108 | PXR act counter 12
COc1cc(/C=N/n2cc(-c3ccccc3)[nH]c2=S)cc(OC)c1O	none
Clc1ccc(Nc2nc3ccccc3n3nnnc23)cc1	AHR act 81 | AHR act cf 104 | PXR act counter 50
CC(C)COc1cccc(C(=O)Nc2ccc(S(=O)(=O)N3CCOCC3)cc2)c1	none
Cn1c(SCC(=O)N/N=C/C=C\c2ccccc2[N+](=O)[O-])nc2ccccc21	AHR act 108 | AHR act cf 55 | PXR act counter 81
CCC1CCCN1Cn1cnc2c([nH]c3ccccc32)c1=O (stereo unspecified)	AHR act 84 | AHR act cf 78 | PXR act counter 54
COc1ccc(NC(=S)NC(=O)c2cncc(Br)c2)c(OC)c1	none
CC(=O)c1ccccc1NC(=O)c1ccc2c(c1)NC(=O)C(C)S2 (stereo unspecified)	AHR act 122 | AHR act cf 143 | PXR act counter 152
N#Cc1cc2c(nc1SCc1nc3ccccc3[nH]1)CCC2	none (no result: NR0B1 inh, FXN GAA850 act)
COc1cccc(CN2CCN(C(=O)c3ccco3)CC2)c1	none
CC(C)c1ccc2[nH]c(O)c(N=NC(=S)NCCc3ccccc3)c2c1	none
O=C(CN1C2=NCCN2c2ccccc21)c1ccc(Br)cc1	AHR act 112 | AHR act cf 71 | PXR act counter 21
CC(=O)c1cccc(NC(=O)c2cccc3c(-c4cccnc4)coc23)c1	none (no result: AHR act, HSF1 activator, NR0B1 inh, HSF1 inhib)
COC(=O)[C@H](CC(C)C)NS(=O)(=O)c1ccc(F)cc1Br	none (no result: AHR act, HSF1 activator, HSF1 inhib)
CCn1c2ccccc2c2cc(NC(=O)COc3ccccc3)ccc21	AHR act 100 | AHR act cf 89 | PXR act counter 60
